Screening data deposited in PubChem BioAssay by National Center for Advancing Translational Sciences (NCATS).
The entries come from a sample that favours hits as a whole.
NPSR antag: antagonists of human neuropeptide S receptor cAMP signaling. Potency, µM (titrated, usually from 38.3 µM), most hits filed as inhibitors. actives 1% (n = 220,000). Q6W5P4. CHO-NPSR cells, cAMP TR-FRET, antagonist mode; also: nearly all actives have a fitted effect of over 50% in size
Target sequence (Q6W5P4 whole entry, looked up): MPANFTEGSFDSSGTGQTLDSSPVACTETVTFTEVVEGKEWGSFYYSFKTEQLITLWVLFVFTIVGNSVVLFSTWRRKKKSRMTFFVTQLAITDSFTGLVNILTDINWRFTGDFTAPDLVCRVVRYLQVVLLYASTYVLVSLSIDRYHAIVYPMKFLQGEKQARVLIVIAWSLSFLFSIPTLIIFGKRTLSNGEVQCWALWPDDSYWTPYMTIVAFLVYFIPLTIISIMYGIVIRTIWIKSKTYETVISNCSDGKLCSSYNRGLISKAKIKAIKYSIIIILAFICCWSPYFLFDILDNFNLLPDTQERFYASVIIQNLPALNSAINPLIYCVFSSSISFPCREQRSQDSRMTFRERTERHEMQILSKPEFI
ERK EGF inh: inhibitors of EGF-stimulated ERK signaling pathway. HEK293-V1b, EGF-stimulated phospho-ERK AlphaScreen. actives 0.41% (n = 130,000). Potency, µM (doses to about 11.5 µM), usual class: inhibitors; also: nearly all actives have a fitted effect of over 55% in size
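Homogeneous cell-based phospho-ERK assay: HEK293/V1b cells in 1% FBS, compound 30 min then EGF 5 min, AlphaScreen luminescence. Activity normalized between DMSO and 25 nM EGF controls; AC50 from Hill modelling.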
Each line names hits and unclear results; the compound was inactive in the other large screens; ! = not active in a repeat. Calls follow the shape of the dose curve; as a rule, active = well fitted curve in the direction sought with a large enough effect; inconclusive = small, poorly fitted or top-dose-only effect, or another doubt; inactive = no such curve, though single readings can be large; an effect the other way counts as inactive or inconclusive.

O=C1C(NS(=O)(=O)c2cccs2)=C(N2CCN(c3cccc(C(F)(F)F)c3)CC2)C(=O)c2ccccc21	NPSR antag 10µM (no result: ERK EGF inh)
COc1ccc(-c2nc3cnc(N4CCNCC4)nc3n(C3CC3)c2=O)cc1	none (no result: NPSR antag)
CC(=O)/C=C\C1[C@]2(C)CCCC(C)(C)C2CC[C@@]1(C)O (some centres not stated)	none (no result: NPSR antag)
CC1(C)CC(N(Cc2ccc(F)cc2)C(=O)c2ccc(F)cc2)CCO1 (configuration not stated)	none
CCCC[C@@H]1C[C@H]1C(NC(=O)c1ccco1)c1ccccc1 (some centres not stated)	none (no result: NPSR antag)
N#CC(C#N)=C1C=CC=CN1/C(=C\c1ccco1)C(=O)c1ccc(-c2ccccc2)cc1	ERK EGF inh inconclusive
C[C@@]12CCC(O)C[C@H]1CCc1ccccc12 (some centres not stated)	none (no result: NPSR antag)
c1ccc2c(N3CCNCC3)nc(-c3ccoc3)nc2c1	none (no result: NPSR antag)
C=CCOC(=O)C1(C(NC(=O)OC)c2ccccc2)C(=O)Cc2ccccc21 (configuration not stated)	none (no result: NPSR antag)
c1cncc(-c2nc(NCCN3CCOCC3)c3ccccc3n2)c1	none (no result: NPSR antag)
O=C(/C(N=Nc1cccc([N+](=O)[O-])c1)=C(/O)c1ccc(Br)cc1)C(F)(F)F	NPSR antag 6.3µM
CCN=C1S/C(=C\c2ccc(N3CCOCC3)cc2C)C(=O)N1CC	none
O=C1N=C(N2CCOCC2)SC1=C1CCCCC1	none (no result: ERK EGF inh)
O=C(O)c1ccc(COc2ccc3ccccc3c2/C=C2/NC(=O)N(Cc3ccc(F)cc3)C2=O)cc1	ERK EGF inh 35.5µM
CN1CCN(C2=C(NS(=O)(=O)c3cccs3)C(=O)c3ccccc3C2=O)CC1	none
CC(C)=CCn1cnc2c1C(NOCc1ccccc1)=NCN2	none (no result: NPSR antag)
COc1ccc(C2c3sc(=O)[nH]c3SC3C4CCC(C4)C23)cc1OC (configuration not stated)	NPSR antag 7.9µM
Cc1cc(=O)oc2cc(O)c(O)cc12	none (no result: NPSR antag)
O=C(/C=C/c1ccccc1Cl)c1ccccc(=O)c1O	NPSR antag 10µM
CCOC(=O)c1sc2nc(N3CCOCC3)c3c(c2c1N)CC(C)(C)N(C)C3	none (no result: ERK EGF inh)
COc1ccc(-c2nc(N3CCCCCC3)sc2C(=O)c2ccccc2)cc1	NPSR antag 5µM (no result: ERK EGF inh)
O=C1c2ccccc2C(=O)c2c(NCc3cccnc3)cccc21	none (no result: ERK EGF inh)
CCN1/C(=C\C(=S)Nc2ccccc2)Sc2ccccc21	none
Cc1ccc(C)c(/C=C/C(=O)c2ccccc(=O)c2O)c1	NPSR antag 13µM
O=C1C(NS(=O)(=O)c2cccs2)=C(N2CCN(Cc3ccccc3)CC2)C(=O)c2ccccc21	ERK EGF inh 15.8µM
N#CCCN1CCN(C2=NC(=O)C(=C3CCCCC3)S2)CC1	NPSR antag 20µM (no result: ERK EGF inh)
Clc1ccccc1C(c1ccccc1)(c1ccccc1)n1ccnc1	NPSR antag 5µM, ERK EGF inh 22µM!
CCc1cc2c(=O)c(-c3nc4ccccc4[nH]3)coc2c(CN2CCCCC2C)c1O (configuration not stated)	none
CCc1cc2c(=O)c(-c3ccc4c(c3)OCCO4)coc2c(CN2CCCCC2C)c1O (configuration not stated)	NPSR antag 10µM
Clc1ccccc1-c1nccc(-n2ccnc2)n1	none (no result: NPSR antag)
CC(C)C[C@@H](CC(=O)N[C@@H](CCC(=O)O)CC(=O)O)NC(=O)[C@@H]1CCCC[C@H]1NC(=O)C[C@@H](NC(=O)C[C@H](Cc1c[nH]c2ccccc12)NC(=O)[C@@H]1CNCC[C@H]1N)C(C)C	none (no result: NPSR antag)
O=c1[nH]c2c(s1)C(c1ccc(O)cc1)C1C3CCC(C3)C1S2 (configuration not stated)	NPSR antag 10µM (no result: ERK EGF inh)
CC(=O)Nc1ccc(Nc2nc(C)c([N+](=O)[O-])c(Nc3ccccc3)n2)cc1	ERK EGF inh 31.6µM
CCc1cccc2nc3c(c([Si](C)(C)C)c12)Cn1c-3cccc1=O	none (no result: NPSR antag)
O=C1/C(=C/c2ccc(O)c(O)c2)SC(=S)N1Nc1ccccc1	ERK EGF inh 13µM
COc1cc2oc(=O)c3c4c(cc5ccc(c1CCN(C)C)c2c53)OCO4	none (no result: NPSR antag)
N#C/C(=C\c1c[nH]c2ccccc12)C(=O)c1ccc(O)c(O)c1	none
COC(=O)[C@@H](NC(=O)O[C@@H]1C(=O)c2ccc(OC)cc2O[C@H]1c1ccc2c(c1)OCO2)C(C)C	none (no result: NPSR antag)
Cc1ccc2c(Cl)c(C(=O)Nc3ccc4c(c3)OCO4)sc2c1	NPSR antag 6.3µM
COC(=O)N[C@@H](/C=C/c1ccccc1)/C(C(=O)OC)=C(\C)NCc1ccccc1	none (no result: NPSR antag)
COC(=O)N[C@@H](CCc1ccccc1)/C(C(=O)OC)=C(\C)NCc1ccccc1	none (no result: NPSR antag)
COCC(=O)N1CCC[C@@]2(CCN(Cc3nccs3)C2)C1	none (no result: NPSR antag)
COc1ccccc1Nc1ncnc2ccc(C)cc12	none (no result: ERK EGF inh)
Cc1[nH]c2ccc(F)cc2c1CCN(Cc1cccnc1)C(=S)Nc1ccc(F)cc1	NPSR antag 10µM
Cc1nc(N2CCOCC2)c2nc(-c3ccccc3)n(CCCN3CCOCC3)c2n1	none (no result: NPSR antag)
COc1ccc2c(c1)O[C@@H](c1cccc(C(F)(F)F)c1)[C@H](OC(=O)NC1CCCC1)C2=O	none (no result: NPSR antag)
Cc1ccc(/C=C/C(=O)c2ccccc(=O)c2O)c(C)c1	none
CCCCC[C@H](O)/C=C/C=C\C/C=C\C/C=C\CCCC(=O)O	none (no result: NPSR antag)
O=S(=O)(Nc1ncnc2sc3c(c12)CCC3)c1cc(F)ccc1F	none
NS(=O)(=O)c1ccc(N/N=C/c2ccc3c(c2)OCO3)c([N+](=O)[O-])c1	none
C=CCC1(O)CCOc2ccccc21 (configuration not stated)	none (no result: NPSR antag)
CCOc1ccc(-n2c(SCC(=O)NCc3ccco3)nnc2-c2c[nH]c3ccccc23)cc1	NPSR antag 13µM (no result: ERK EGF inh)
C=CCOC(=O)C1=C(C)NC(C)=C(C(=O)OCC=C)C1/C=C/c1ccccc1	ERK EGF inh 25.1µM
CCC(/C=C/C(C)C1CCC2C3CCC4=CC(=O)CC[C@@]4(C)C3CC[C@@]12C)C(C)C (some centres not stated)	none (no result: NPSR antag)
Cc1cc(/C=N/Nc2ccc([N+](=O)[O-])cn2)c(C)n1-c1ccccc1	none (no result: ERK EGF inh)
Cc1nc(NC2CCCCC2)c2nc(-c3ccccc3)n(CCCN3CCCCC3C)c2n1 (configuration not stated)	none (no result: NPSR antag)
C=C(C)C1CC[C@]2(CO)CC[C@@]3(C)[C@H](CCC4[C@@]5(C)CCC(O)C(C)(C)C5CC[C@@]43C)C12 (some centres not stated)	none (no result: NPSR antag)
COc1ccccc1NS(=O)(=O)c1ccc(N/N=C/c2c(C)nn(-c3ccccc3)c2N2CCCC2)c([N+](=O)[O-])c1	ERK EGF inh 12.6µM
Cc1ccccc1N=C/C=C1\N(C)c2ccccc2C1(C)C	none (no result: ERK EGF inh)
CCN1C(=C(C#N)C#N)C=Cc2cc(C)ccc21	none
CC1(C)CC(=O)c2cc3c(N)c(C(=O)NCc4ccccc4)sc3nc2C1	none (no result: ERK EGF inh)
Cc1ccc(-n2c(C)nc3c(cnn3-c3ccccc3Cl)c2=O)cc1C	none (no result: ERK EGF inh)
Cc1ccccc1CS(=O)(=O)c1nnc([C@H](Cc2ccccc2)NC(=O)OC(C)(C)C)o1	NPSR antag 10µM (no result: ERK EGF inh)
Cc1ccnc(NC(=O)c2sc3cc(Cl)ccc3c2Cl)c1	none
CN1/C(=C\C=[N+](C)c2ccccc2)C(C)(C)c2ccccc21	none (no result: ERK EGF inh)
C=CC[n+]1c(/C=C2\C=Cc3cc(C)ccc3N2CC)ccc2ccccc21	ERK EGF inh 22.4µM
COC(=O)C1(C(=O)OC)CC2=CC(CC2=O)Cc2ccccc2[C@@H]1C[N+](=O)[O-] (some centres not stated)	none (no result: NPSR antag)
O=c1[nH]c2ccccc2c(O)c1SCCO	none
CCCc1nc2ccccc2c(C(=O)OCC(=O)Nc2cccc(S(=O)(=O)N3CCOCC3)c2)c1CC	none (no result: ERK EGF inh)
CCSc1nnc([C@H](Cc2ccccc2)NC(=O)OC(C)(C)C)o1	none (no result: ERK EGF inh)
